Data published in PubChem BioAssay (Tox21).
Values without a mark were called inactive. Records with an inconclusive call do not appear. Entries that show only a call come without a potency. Calls of active or inactive are those of the source. Unless noted, the call rests on the fitted dose curve; in most records, active means well fitted curve in the direction sought with a large enough effect in the repeat runs; inconclusive means weak or mixed curves; inactive means no such curve, though single readings can be large; an effect the other way counts as inactive or inconclusive.

Key:
[1] = qHTS RealTime-Glo MT Cell Viability Assay in HepG2 cells - 32 hour (AID 1224877); further: nearly all actives have a fitted effect of over 55% in size
Procedure, shortened: (§1)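 HepG2 cells (600/well) were dispensed with RealTime-Glo reagents, incubated 5 h at 37 °C, then treated with compounds in DMSO for up to 40 h. Nonlytic NanoLuc luminescence reflecting viable cells was read at each stated time point.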

[2] = A CellTox Green Cytotoxicity Assay to monitor cytotoxicity in HepG2 cells - 24 hour (AID 1224878); further: nearly all actives have a fitted effect of over 45% in size
Procedure, shortened: (§2)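 Read-out is fluorescence of a cyanine dye excluded from live cells that stains DNA of dead HepG2 cells, with signal proportional to cytotoxicity. Plates were read at 0, 8, 16, 24, 32 and 40 h after compound addition.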

[3] = qHTS RealTime-Glo MT Cell Viability Assay in HEK293 cells - 0 hour (AID 1224880); further: nearly all actives have a fitted effect of over 45% in size; further: potency means the concentration at half of the fitted maximal effect
Procedure, shortened: (§3)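 Cells were seeded together with NanoLuc luciferase and a prosubstrate that viable cells reduce to a luciferase substrate. After a 5 h incubation at 37 C/5% CO2, compounds were added and luminescence was measured repeatedly during 40 h of treatment.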

[4] = A CellTox Green Cytotoxicity Assay to monitor cytotoxicity in HEK293 cells - 32 hour (AID 1224881); further: nearly all actives have a fitted effect of over 40% in size
Procedure, shortened: (§4)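 Nonlytic real-time cytotoxicity: HEK293 + CellTox Green reagent plated, 5 h preincubation, pintool compound addition (23 nL in DMSO), 37 C for 40 h, fluorescence measured at successive time points.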

[5] = A CellTox Green Cytotoxicity Assay to monitor cytotoxicity in HepG2 cells - 0 hour (AID 1224882); further: nearly all actives have a fitted effect of over 35% in size
Procedure, shortened: as §2

[6] = A CellTox Green Cytotoxicity Assay to monitor cytotoxicity in HepG2 cells - 32 hour (AID 1224883); further: nearly all actives have a fitted effect of over 50% in size
Procedure, shortened: as §2

[7] = A CellTox Green Cytotoxicity Assay to monitor cytotoxicity in HEK293 cells - 8 hour (AID 1224884); further: nearly all actives have a fitted effect of over 35% in size
Procedure, shortened: as §4

[8] = qHTS RealTime-Glo MT Cell Viability Assay in HepG2 cells - 16 hour (AID 1224885); further: nearly all actives have a fitted effect of over 50% in size
Procedure, shortened: as §1

[9] = qHTS RealTime-Glo MT Cell Viability Assay in HEK293 cells - 24 hour (AID 1224886); further: top concentration of the series differs between compounds; nearly all actives have a fitted effect of over 50% in size
Procedure, shortened: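 HEK293 cells seeded with NanoLuc/prosubstrate reagent, rested 5 h at 37 C, then dosed and kept at 37 C up to 40 h. Nonlytic real-time luminescence from viable cells read at 0, 8, 16, 24, 32 and 40 h.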

[10] = qHTS RealTime-Glo MT Cell Viability Assay in HEK293 cells - 8 hour (AID 1224887); further: top concentration of the series differs between compounds; nearly all actives have a fitted effect of over 50% in size
Procedure, shortened: as §3

[11] = A CellTox Green Cytotoxicity Assay to monitor cytotoxicity in HEK293 cells - 16 hour (AID 1224888); further: nearly all actives have a fitted effect of over 35% in size
Procedure, shortened: as §4

[12] = qHTS RealTime-Glo MT Cell Viability Assay in HepG2 cells - 0 hour (AID 1224889); further: nearly all actives have a fitted effect of over 50% in size; further: potency means the concentration at half of the fitted maximal effect
Procedure, shortened: as §1

[13] = A CellTox Green Cytotoxicity Assay to monitor cytotoxicity in HepG2 cells - 8 hour (AID 1224890); further: nearly all actives have a fitted effect of over 45% in size
Procedure, shortened: as §2

[14] = qHTS assay to identify small molecule antagonists of the estrogen receptor alpha (ER-alpha) signaling pathway using the BG1 cell line in the presence of 0.1 nM 17-beta-estradiol - cell viability counter screen (AID 1259241); further: nearly all actives have a fitted effect of over 40% in size
Procedure, shortened: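 Estradiol-stimulated (0.1 nM) VM7Luc4E2 cells exposed to compounds 22 hr; viability measured by fluorescence of cleaved CellTiter-Fluor substrate after 30 min.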

[15] = qHTS assay to identify small molecule antagonists of the androgen receptor (AR) signaling pathway using the MDA cell line in the presence of 0.5 nM R1881 - cell viability counter screen (AID 1259242); further: nearly all actives have a fitted effect of over 45% in size
Procedure, shortened: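 Counter screen for cytotoxicity run in the same wells as the AR antagonist reporter screen: MDA-kb2 cells were treated 16 hr with test compounds and 0.5 nM R1881, then live-cell protease activity was measured by fluorescence.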

[16] = target: Estrogen receptor (Homo sapiens) (UniProt P03372); test: qHTS assay to identify small molecule antagonists of the estrogen receptor alpha (ER-alpha) signaling pathway using the BG1 cell line in the presence of 0.1 nM 17-beta-estradiol (AID 1259244); further: nearly all actives have a fitted effect of over 50% in size
Procedure, shortened: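 Cells: VM7Luc4E2, endogenous ER-alpha, 4x ERE-luc stable. Pre-culture 5 d, phenol red-free, charcoal-stripped FBS. Plated 24 h, compound + E2 0.1 nM final, 22 h 37C/5% CO2. Readout ONE-Glo luminescence.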

[17] = qHTS assay to identify small molecule phospholipidosis (PLD) inducers (AID 1259344; active means well fitted curve in the direction sought with a large enough effect; an effect the other way counts as inactive or inconclusive)
Procedure, shortened: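 HepG2 cells on collagen I, attached 4 h at 37 C, were co-treated with compound and LipidTOX Red dye for 24 h at 37 C, then fixed with paraformaldehyde plus Hoechst 33342 and imaged by high-content microscopy for phospholipid accumulation.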

[18] = qHTS assay to identify small molecule HDAC inhibitors (AID 1259364)
Procedure, shortened: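 Luminescence from a cell-permeant luminogenic class I/II HDAC substrate reports endogenous deacetylase activity in intact HCT-116 cells treated with compounds for 2 h.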

[19] = A CellTox Green Cytotoxicity Assay to monitor cytotoxicity in HepG2 cells - 40 hour (AID 1224879); further: nearly all actives have a fitted effect of over 40% in size
Procedure, shortened: as §2

[20] = target: Androgen receptor (Homo sapiens) (UniProt P10275); test: qHTS assay to identify small molecule antagonists of the androgen receptor (AR) signaling pathway using the MDA cell line in the presence of 0.5 nM R1881 (AID 1259243); further: nearly all actives have a fitted effect of over 50% in size
Procedure, shortened: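 Luciferase luminescence is the read-out: compounds are tested for suppressing 0.5 nM R1881-driven MMTV reporter activity in MDA-kb2 cells after 16 hr at 37C.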

Sequence of Estrogen receptor (Homo sapiens) (P03372 whole entry, looked up): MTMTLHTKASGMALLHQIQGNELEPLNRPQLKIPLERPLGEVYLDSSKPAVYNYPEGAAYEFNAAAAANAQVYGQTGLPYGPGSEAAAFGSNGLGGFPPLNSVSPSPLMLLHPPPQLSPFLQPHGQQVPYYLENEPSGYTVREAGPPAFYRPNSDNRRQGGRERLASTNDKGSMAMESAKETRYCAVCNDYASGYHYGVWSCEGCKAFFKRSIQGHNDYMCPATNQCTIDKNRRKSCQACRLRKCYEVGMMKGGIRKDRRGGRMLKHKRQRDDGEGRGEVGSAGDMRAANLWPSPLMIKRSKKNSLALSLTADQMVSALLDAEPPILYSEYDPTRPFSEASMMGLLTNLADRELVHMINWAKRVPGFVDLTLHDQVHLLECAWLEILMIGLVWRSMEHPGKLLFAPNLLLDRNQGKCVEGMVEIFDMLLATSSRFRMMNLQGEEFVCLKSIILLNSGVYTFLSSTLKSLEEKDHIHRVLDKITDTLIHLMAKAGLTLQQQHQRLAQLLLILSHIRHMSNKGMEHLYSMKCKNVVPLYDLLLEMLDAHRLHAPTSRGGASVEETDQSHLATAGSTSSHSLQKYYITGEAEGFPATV
Sequence of Androgen receptor (Homo sapiens) (P10275 whole entry, looked up): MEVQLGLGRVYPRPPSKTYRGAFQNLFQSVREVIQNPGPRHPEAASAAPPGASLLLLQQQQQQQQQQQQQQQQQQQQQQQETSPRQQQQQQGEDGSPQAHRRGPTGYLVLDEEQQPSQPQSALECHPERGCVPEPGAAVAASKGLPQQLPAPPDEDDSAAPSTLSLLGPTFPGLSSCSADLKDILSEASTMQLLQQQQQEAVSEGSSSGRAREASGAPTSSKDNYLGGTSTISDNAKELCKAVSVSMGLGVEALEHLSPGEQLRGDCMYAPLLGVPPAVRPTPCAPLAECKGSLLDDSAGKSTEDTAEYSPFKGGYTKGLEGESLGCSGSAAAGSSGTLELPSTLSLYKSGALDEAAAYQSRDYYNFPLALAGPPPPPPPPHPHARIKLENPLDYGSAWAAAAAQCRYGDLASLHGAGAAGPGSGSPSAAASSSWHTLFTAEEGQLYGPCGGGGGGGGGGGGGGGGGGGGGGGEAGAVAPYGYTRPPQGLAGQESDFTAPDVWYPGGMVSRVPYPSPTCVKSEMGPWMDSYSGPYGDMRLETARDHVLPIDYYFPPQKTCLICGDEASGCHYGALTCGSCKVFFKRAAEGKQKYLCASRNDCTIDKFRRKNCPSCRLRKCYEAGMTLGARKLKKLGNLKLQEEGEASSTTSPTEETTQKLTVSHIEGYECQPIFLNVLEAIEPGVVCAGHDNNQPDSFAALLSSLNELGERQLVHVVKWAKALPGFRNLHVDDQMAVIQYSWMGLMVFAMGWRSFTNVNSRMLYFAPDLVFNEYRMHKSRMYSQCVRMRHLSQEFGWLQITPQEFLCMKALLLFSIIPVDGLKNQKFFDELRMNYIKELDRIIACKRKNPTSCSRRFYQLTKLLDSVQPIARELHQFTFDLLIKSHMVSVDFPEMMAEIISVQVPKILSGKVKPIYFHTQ

| Structure (SMILES) | outcome [1] | Potency [2] | Potency [3] | Potency [4] | Potency [5] | Potency [6] | Potency [7] | outcome [8] | Potency [9] | Potency [10] | Potency [11] | Potency [12] | Potency [13] | outcome [14] | outcome [15] | outcome [16] | outcome [17] | Potency [18] | Potency [19] | Potency [20] |
| --- | --- | --- | --- | --- | --- | --- | --- | --- | --- | --- | --- | --- | --- | --- | --- | --- | --- | --- | --- | --- |
| C[C@]12CCC(=O)C=C1CC[C@H]1[C@@H]3CC[C@](O)(C(=O)CO)[C@@]3(C)C[C@H](O)[C@@]12F | inactive | inactive | 9.52 µM (active) | inactive | inactive | inactive | inactive | inactive | inactive | inactive | inactive | 2.13 µM (active) | inactive | inactive | inactive | inactive | inactive | – | – | – |
| Cn1c(=O)c2[nH]c(Br)nc2n(C)c1=O | inactive | inactive | inactive | inactive | inactive | inactive | inactive | inactive | inactive | inactive | inactive | inactive | inactive | inactive | inactive | – | inactive | inactive | – | – |
| CC(C)COC(=O)c1ccccc1 | inactive | – | inactive | inactive | inactive | inactive | inactive | inactive | inactive | inactive | inactive | inactive | inactive | inactive | inactive | inactive | – | inactive | inactive | inactive |
| CC1=C(O)C(=O)C(C)O1 (stereo unspecified) | inactive | inactive | inactive | inactive | inactive | inactive | – | inactive | inactive | inactive | – | inactive | inactive | inactive | inactive | inactive | – | inactive | – | – |
| Cc1c(NC(=O)c2cccnc2)c(=O)n(-c2ccccc2)n1C | inactive | – | inactive | inactive | inactive | – | – | inactive | inactive | inactive | inactive | inactive | inactive | inactive | inactive | inactive | inactive | inactive | inactive | – |
| CCCCCCC1(C)CCC(=O)O1 (stereo unspecified) | inactive | – | inactive | inactive | inactive | – | inactive | inactive | inactive | inactive | inactive | inactive | inactive | inactive | inactive | inactive | – | inactive | inactive | – |
| O=C(CCCl)NCCc1ccccc1 | inactive | – | inactive | inactive | inactive | – | inactive | inactive | inactive | inactive | inactive | inactive | inactive | inactive | inactive | inactive | – | inactive | inactive | inactive |
| CC(=O)CCC1=C(C)CCCC1(C)C | inactive | – | inactive | inactive | inactive | – | inactive | inactive | inactive | inactive | inactive | inactive | inactive | inactive | inactive | inactive | – | inactive | – | – |
